Data as given in paper PMC4552634, “A New Set of Chemical Starting Points with Plasmodium falciparum Transmission-Blocking Potential for Antimalarial Drug Discovery” (PLoS ONE, 2015).
Screen size: about 13,000 compounds; about 3,200 (25%) showed an effect of 50% or more. This is one part of the list.

Each molecule was assayed on P. falciparum stage V gametocytes. Details: 48 h, 5 µM; inhibitor.
Design: BacTiter-Glo ATP luminescence viability of purified stage V gametocytes in 384-well plates, per cent inhibition versus DMSO

SMILES	% Inhibition
O=C(/C=C/c1ccc(Cl)c(Cl)c1)NCCCCCN1CCC(NC(=O)Nc2ccc(F)cc2F)CC1 [TCMDC-135712]	11.66%
CN(c1ccc(NC(=O)CCOc2ccccc2)cc1)C1CCN(Cc2cccc(O)c2)CC1 [TCMDC-134988]	49.59%
COc1ccc2nccc([C@@H](O)CN3CCC(NC(=O)c4cc5cccnc5[nH]4)CC3)c2c1 [TCMDC-140768]	6.193%
N#Cc1cccc(-c2nc(NCc3cccc(C(F)(F)F)c3)nn2-c2cccc(C(F)(F)F)c2)c1 [TCMDC-133548]	-85.5%
O=C(C=Cc1ccc(Cl)c(Cl)c1)NCCCCCN1CCCC(CCCNC(=O)c2sc3ccccc3c2Cl)C1 (stereo not shown) [TCMDC-139579]	100.9%
COc1ccc(C(c2ccc(N(C)C)cc2)c2ccc(N(C)C)cc2)cc1 [TCMDC-125652]	48.26%
Cc1cc(NS(=O)(=O)c2cccc(C(C)N3CCC(N4CCCC4)CC3)c2)ccc1C(C)C (stereo not drawn) [TCMDC-133708]	8.518%
COc1ccc2nccc([C@@H](O)CN3CCC(NC(=O)/C=C/c4cc([N+](=O)[O-])ccc4OC)CC3)c2c1 [TCMDC-141044]	-26.66%
CC1CCN(C(=O)[C@H](Cc2c[nH]c3ccccc23)NS(=O)(=O)c2ccc(Cl)cc2)CC1 [TCMDC-125035]	69.39%
COc1cc2c(cc1C(F)(F)F)N(C(=O)Nc1cc(F)c(F)c(-c3cccnc3)c1)CC2 [TCMDC-139061]	5.239%
O=C(Cn1c(=O)cnc2ccccc21)Nc1cccc(C(=O)Nc2cccc(C(F)(F)F)c2)c1 [TCMDC-125468]	18.7%
O=C(NC1CC1)C1CCN(Cc2cc3ccccc3n2Cc2ccc(Cl)cc2)CC1 [TCMDC-125065]	41.24%
c1ccc(CN2CCC(NCc3ccccc3-c3cccc(CNCc4ccc5c(c4)OCO5)c3)CC2)cc1 [TCMDC-140474]	47.21%
Cc1ccccc1C1CCN(c2ccc(C(=O)Nc3ccccc3)cn2)CC1 [TCMDC-134584]	3.597%
OC(CNC1CCCCC1)c1ccc(Cl)c(Cl)c1 (stereo not shown) [TCMDC-123990]	75.22%
Cc1ccc(Cn2ncc(N3CCNCC3)c(Cl)c2=O)cc1NC(=O)Nc1ccc(-c2ccccc2)cc1 [TCMDC-141921]	40.54%
CCc1cn2c3c(cc(C(=O)N[C@@H](Cc4ccccc4)[C@H](O)CNC(C)C)cc13)N(C)S(=O)(=O)C2 [TCMDC-135401]	-18.09%
O=C(Nc1ccccc1F)N(CCCn1ccnc1)Cc1csc(-c2ccc(CNCc3ccccc3)cc2)n1 [TCMDC-141643]	22.98%
NC(=O)c1cccc(Nc2nccc(Nc3ccc4[nH]c(-c5ccccc5)cc4c3)n2)c1 [TCMDC-138678]	-94.87%
Cc1cc(N[C@@H](Cc2ccccc2)C(=O)NCc2cccs2)nc(NCC2CCCCC2)n1 [TCMDC-134930]	-30.67%
CC(=O)c1cccc(NC(=O)c2ccc(Cl)c(S(=O)(=O)N3CCc4ccccc43)c2)c1 [TCMDC-124431]	4.693%
CCNc1cc(C(=O)N[C@@H](Cc2ccccc2)[C@H](O)CNCc2cc(OC)cc(OC)c2)cc(N2CCCS2(=O)=O)c1 [TCMDC-134557]	-5.029%

SMILES	% Inhibition
COc1cc2c(cc1N(C(C)C)S(=O)(=O)c1sc3ccc(Cl)cc3c1C)CCNCC2 [TCMDC-141465]	91.42%
Cc1cccc2nc(-c3ccc(-c4ccc(NC(=O)NCc5cccc(F)c5)cc4)s3)[nH]c12 [TCMDC-133286]	5.156%
Cc1cccc2nc(-c3ccc(-c4cccc(CNCCNC(=O)c5ccnn5C)c4)cc3)[nH]c12.O=C(O)C(F)(F)F [TCMDC-133011]	85.89%
CC(C)(CNCc1ccc(F)c(F)c1)c1nc(-c2ccc(Cl)c(O)c2)c(-c2ccnc(N)n2)[nH]1 [TCMDC-141163]	-6.922%
O=S(=O)(c1ccc(OC(F)(F)F)cc1)C1CC2CCC(C1)N2S(=O)(=O)c1ccc(Cl)c(C(F)(F)F)c1 (stereo not shown) [TCMDC-134267]	71.42%
CCCN(CCC)C(C)CCC(C)Nc1c2ccc(Cl)cc2nc2ccc(OC)cc12 (stereo not shown) [TCMDC-137516]	50.36%
CN1CCN(c2nc(NCCNc3ccc([N+](=O)[O-])cc3)c3ccccc3n2)CC1 [TCMDC-124567]	35.05%
Nc1nc(N)c2c(n1)CCC(c1ccccc1)C2 (stereo not shown) [TCMDC-137806]	-20.76%
O=C(O)C(F)(F)F.c1cc(-c2ccc(CNC3CCOCC3)cc2)cc(-c2nc3ccccc3[nH]2)c1 [TCMDC-132572]	48.89%
CC(=O)NC1=NC(C)(C)N(OCCCOc2ccc(Cl)c(Cl)c2)C(NC(C)=O)=N1 [TCMDC-131742]	2.376%
Cc1c(CC(=O)N(C)C2CCN(CCCCCNC(=O)/C=C/c3ccc(Cl)c(Cl)c3)CC2)sc2ccc(Cl)cc12 [TCMDC-139994]	-4.891%
Nc1ccc(-c2nc3ccc(Cc4ccc5nc(-c6ccc(N)cc6)[nH]c5c4)cc3[nH]2)cc1 [TCMDC-123486]	52.65%
COc1ccccc1C1CCN(CCN2CCC(NC(=O)c3ccc(-c4ccc(C#N)cc4)cc3)CC2)CC1 [TCMDC-138880]	-25.62%
COCCNCc1cccc(-c2ccccc2CN(C(=O)c2ccc3c(c2)OCO3)c2ccc(OC)cc2)c1 [TCMDC-140571]	88.17%
O=C(Nc1ccc(C(=O)OCC2CCCCC2)cc1)N[C@@H](Cc1ccc(O)cc1)C(=O)NC1CCN(Cc2ccc(O)cc2)C1 (stereo partly drawn) [TCMDC-135357]	-23.12%
Cc1ccc(C(=O)N2CCc3cc4nccc(N5CCN6CCC[C@H]6C5)c4cc32)cc1 [TCMDC-140036]	-10.33%
COc1cc(F)c2ncc(Cl)c(C(O)CN3CCC(NC(=O)c4ccc5c(n4)NC(=O)CO5)CC3)c2c1 (stereo not shown) [TCMDC-135912]	-16.65%
COc1ccc(-c2ccc(NC(=O)c3ccc(C#N)cc3)cc2)cc1CN1CCNCC1 [TCMDC-132516]	43.65%
c1ccc(CN2CCC(NCc3ccc(-c4cccc(CNC5CCCC5)c4)cc3)CC2)cc1 [TCMDC-140491]	106.1%
CNCCNCc1ccc(-c2ccc(-c3nc4ccc(C(F)(F)F)cc4[nH]3)cc2)cc1 [TCMDC-132833]	32.25%
COc1ccc2[nH]cc(C3CCN(CCCCNC(=O)c4ccc(NC(=O)c5ccc(Cl)cc5)cc4)CC3)c2c1 [TCMDC-138328]	-10.4%
